Active and inactive are the calls of the source.
experiment: S. cerevisiae RM11-1a growth modifiers, primary screen, strain RM11-1a, OD600, basal, 24 h (AID 1177); conditions: OD600, 24 h, higher = more signal, called active from +8 up or from −8 down;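 note: cultures grown under basal conditions with no added stressor; test concentration not given here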

Row | SMILES | z-score
1 | CCCC[C@@H]1C[C@H]1[C@@H](NC(=O)c1ccco1)c1ccc(-c2ccccc2)cc1 | 0.505 (inactive)
2 | O=C1O[C@@H](c2ccccc2)[C@@H](c2ccccc2)N2[C@@H](c3ccccc3OCCO)[C@]3(C(=O)Nc4ccc(C#CC5=CCCCC5)cc43)[C@@H](C(=O)N3CCCCCCC3)[C@H]12 | 1.19 (inactive)
3 | O=C1NC(=O)C2C1C=CC(C(O)c1cccs1)N2Nc1ccc(Cl)cc1Cl (stereo not given) | 1.45 (inactive)
4 | COC(=O)[C@]1(CCC(=O)OC(C)(C)C)N=C(c2ccc(OCCCO)cc2)O[C@@H]1c1ccccc1CN=[N+]=[N-] | 1.84 (inactive)
5 | COc1ccc(C(=O)Nc2ccc(CN3C(=O)[C@]4(O[C@H](CCO)[C@@H]([Si](C)(C)c5ccc(OC)cc5)[C@@H]4C)c4ccccc43)cc2)cc1 | 4.35 (inactive)
6 | CC1(C)C2C=C(C(O)C3C=CC4C(=O)NC(=O)C4N3Nc3ccc(Cl)cc3Cl)C[C@@H]1C2 (stereo not given in full) | 0.84 (inactive)
7 | C=C(COC)C(=O)CC[C@@H](OC(C)=O)c1ccc(CO)o1 | -1.23 (inactive)
8 | COC(=O)c1c(CC[C@@H](CO)NC(=O)NCCn2cc(C3(O)CCCC3)nn2)oc(C(C)=O)c1C(=O)OC | -0.77 (inactive)
9 | C=C(C(=O)CC[C@@H](OC(=O)c1cccnc1)c1ccccc1OCCO)C(C)C | -0.337 (inactive)
10 | CCOC(=O)C[C@H]1[C@H](OC(=O)c2ccc(C(=O)c3ccccc3)cc2)[C@@H](NC(=O)c2ccccc2)c2cc(OCCCO)ccc2N1C(=O)c1ccc2ccccc2n1 | -0.0205 (inactive)
11 | COc1cc(NN2C(C(O)c3ccco3)C=CC3C(=O)N(c4ccccc4)C(=O)C32)cc(OC)c1OC (stereo not given) | 0.178 (inactive)
12 | COCCCNC(=O)[C@@]1(C)c2ccccc2C(=O)N(C(C)C)[C@H]1c1ccc(CO)cc1 | 1.24 (inactive)
13 | COc1cc2c(cc1OC)CN(C(=O)[C@@H]1[C@H]3C(=O)O[C@H](c4ccccc4)[C@H](c4ccccc4)N3[C@H](c3ccc(O)cc3)[C@@]13C(=O)Nc1ccccc13)CC2 | 0.028 (inactive)
14 | O=C(NC1CC1)[C@@H]1c2ccccc2C(=O)N(Cc2ccccc2Cl)[C@H]1c1ccc(CO)cc1 | -2.66 (inactive)
15 | O=C1c2ccccc2[C@](Cc2ccccc2I)(C(=O)NCC(F)(F)F)[C@H](c2ccc(CO)cc2)N1Cc1ccccc1Cl | -0.838 (inactive)
16 | Cc1ccc(S[C@]2(C(=O)O)CC(=O)N(C(C)C)[C@@H]2c2ccc(CO)cc2I)cc1 | -2.76 (inactive)
17 | COc1ccc(C#Cc2ccc3c(c2)[C@]2(C(=O)N3)[C@H](C(=O)NC[C@H](O)c3ccccc3)[C@H]3C(=O)O[C@H](c4ccccc4)[C@H](c4ccccc4)N3[C@@H]2c2ccc(O)cc2)cc1 | 2.29 (inactive)
18 | COC(=O)[C@@]1(Cc2ccc(F)cc2)[C@H]2c3cc(C(=O)N4CCCC4)n(Cc4ccc(S(C)(=O)=O)cc4)c3C[C@H]2CN1C(=O)c1ccccc1 | 0.458 (inactive)

Row | SMILES | z-score
19 | O=C1C2C=CC(C(O)c3cccc4ccccc34)N(Nc3ccccc3F)C2C(=O)N1c1ccccc1 (stereo not given) | 0.0054 (inactive)
20 | CCCC[C@@H]1C[C@H]1[C@@H](NC(=O)c1ccco1)c1ccccc1C(F)(F)F | -0.064 (inactive)
21 | CC(C)NC(=O)[C@@]1(c2ccc([N+](=O)[O-])cc2)CC(=O)N(C2CCCCC2)[C@@H]1c1ccc(CO)cc1I | 1.4 (inactive)
22 | C=CCOC(=O)[C@H]1[C@@H]2C(=O)O[C@@H](c3ccccc3)[C@@H](c3ccccc3)N2[C@@H](c2ccc(OCCOC(=O)[C@H]3C[C@H]4C(=O)N[C@@H](CCCCNC(C)=O)C(=O)N4[C@H]3c3ccc(O)cc3)cc2)[C@]12C(=O)Nc1ccc(I)cc12 | 1.38 (inactive)
23 | Cc1ccc(S[C@]2(C(=O)NC3CC3)CC(=O)N(Cc3ccccc3)[C@@H]2c2ccc(CO)cc2I)cc1 | -1.46 (inactive)
24 | CC1CC/C=C\[C@H]2OC34C=CCN(C(C)(C)C)C(=O)[C@H]3N(CCO)C(=O)[C@@H]4C2C(=O)O1 (stereo not given in full) | -0.546 (inactive)
25 | C=CCC(OC(C)=O)[C@@H]1[C@@H](N(Cc2ccc(-c3ccccc3)cc2)C(=O)Cc2ccc(OC)cc2)c2cc(OCCCO)ccc2N1C(=O)Cc1ccc2ccccc2c1 (stereo not given in full) | -0.726 (inactive)
26 | COC(=O)C(CC#Cc1ccc2c(c1)[C@]1(C(=O)N2)[C@H](C(=O)Nc2nc3ccccc3s2)[C@H]2C(=O)O[C@H](c3ccccc3)[C@H](c3ccccc3)N2[C@@H]1c1ccc(O)cc1)C(=O)OC | 0.698 (inactive)
27 | O=C1C[C@@](C(=O)NCCN2CCOCC2)(c2ccc([N+](=O)[O-])cc2)[C@@H](c2ccc(CO)cc2I)N1CC12CC3CC(CC(C3)C1)C2 | -21.4 (active)
28 | CCCCCN1CC=CC23O[C@@H]4C=CCCOC(=O)C4[C@H]2C(=O)N(CCCCCO)[C@@H]3C1=O (stereo not given in full) | 0.467 (inactive)
29 | COCCCNC(=O)[C@@H]1c2ccccc2C(=O)N(Cc2ccccc2Cl)[C@H]1c1ccc(CO)cc1 | -1.02 (inactive)
30 | C=C(CCCC)/C(=C/C[C@@H](OC(C)=O)c1ccc(OCCO)cc1)c1cnc2ccccc2c1 | -0.81 (inactive)
31 | COc1ccc(CCNC(=O)[C@@]2(Sc3ccc(C)cc3)CC(=O)N(C(C)C)[C@@H]2c2ccc(CO)cc2I)cc1 | -0.894 (inactive)
32 | CCCC[C@@H]1C[C@H]1[C@@H](NC(=O)c1cccs1)c1ccc(-c2ccccc2)cc1 | 0.822 (inactive)
33 | CN(C)CCCCCCNC(=O)[C@H]1C[C@H]2C(=O)N[C@@H](CCCCN)C(=O)N2[C@H]1c1cccc(OCCO)c1 | -0.533 (inactive)
34 | C=C(C)[C@@H]1CC=C(C(O)C2C=CC3C(=O)N(c4ccccc4)C(=O)C3N2Nc2ccccc2)CC1 (stereo not given in full) | 0.367 (inactive)
35 | COCCOC(=O)N1C(=O)[C@@]2(c3cc(C#CCC(C(=O)OC)C(=O)OC)ccc31)[C@H](c1ccccc1OCCO)N1[C@H](c3ccccc3)[C@H](c3ccccc3)OC(=O)[C@H]1[C@@H]2C(=O)NC[C@H](O)c1ccccc1 | 2.84 (inactive)

Reference: PubChem BioAssay
